Results on five molecules are retold here after PubChem BioAssay.

SMILES strings stand for the structures. Activity calls are given as the source filed them.

Assay [1] in a line: small molecules captured by biotinylated probe aFSTL3 – biochemical, small-molecule microarray, fluorescence 635/667, stem cell growth factor project, primary screen (AID 1064).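 Further: measures binding of the biotinylated anti-FSTL3 antibody to printed compounds.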 To be noted: higher = more signal.
A short description of assay [2]: binders from COS7 lysate, DM2A8 probe, primary screen, torsin A project, cell lysate, small-molecule microarray, fluorescence 635/667 (AID 1065). Conditions: higher = more signal, COS7 lysate expressing mutant human TOR1A.
Assay [3] can be described thus: small molecules captured by biotinylated probe aFGF2 – biochemical, small-molecule microarray, fluorescence 635/667, stem cell growth factor project, primary screen (AID 1067).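 Further: measures binding of biotinylated aFGF2 protein to printed compounds on slides; z-score merges feature fluorescence and signal-to-noise across triplicate slides.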 Conditions: higher = more signal.
The nature of assay [4]: small molecules captured by biotinylated probe aFGF10 – biochemical, small-molecule microarray, fluorescence 635/667, stem cell growth factor project, primary screen (AID 1071).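 Further: score merges 667 nm spot intensity and signal to noise from triplicate slides.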 To be noted: higher = more signal.
The target in assay [5] is Neurogenic locus notch homolog protein 2 (Homo sapiens) (UniProt Q04721). As to the kind of experiment: small molecules binding Notch2 protein – biochemical, small-molecule microarray, 635 nm fluorescence, stem cell growth factors, primary screen (AID 1073). Conditions: higher = more signal.
In assay [6] the target is Pro-neuregulin-1, membrane-bound isoform (Homo sapiens) (UniProt Q02297). As to the kind of experiment: small molecules binding neuregulin-1 protein – biochemical, small-molecule microarray, fluorescence 635/667, psychiatric disease protein project, primary screen (AID 1075).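 Further: score combines 667 nm spot fluorescence with signal to noise.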 Conditions: NRG1 binding, 635 nm fluorescence, higher = more signal.
Pro-neuregulin-1, membrane-bound isoform (Homo sapiens), sequence (Q02297 whole entry, looked up, the tested form may be a part, canonical isoform): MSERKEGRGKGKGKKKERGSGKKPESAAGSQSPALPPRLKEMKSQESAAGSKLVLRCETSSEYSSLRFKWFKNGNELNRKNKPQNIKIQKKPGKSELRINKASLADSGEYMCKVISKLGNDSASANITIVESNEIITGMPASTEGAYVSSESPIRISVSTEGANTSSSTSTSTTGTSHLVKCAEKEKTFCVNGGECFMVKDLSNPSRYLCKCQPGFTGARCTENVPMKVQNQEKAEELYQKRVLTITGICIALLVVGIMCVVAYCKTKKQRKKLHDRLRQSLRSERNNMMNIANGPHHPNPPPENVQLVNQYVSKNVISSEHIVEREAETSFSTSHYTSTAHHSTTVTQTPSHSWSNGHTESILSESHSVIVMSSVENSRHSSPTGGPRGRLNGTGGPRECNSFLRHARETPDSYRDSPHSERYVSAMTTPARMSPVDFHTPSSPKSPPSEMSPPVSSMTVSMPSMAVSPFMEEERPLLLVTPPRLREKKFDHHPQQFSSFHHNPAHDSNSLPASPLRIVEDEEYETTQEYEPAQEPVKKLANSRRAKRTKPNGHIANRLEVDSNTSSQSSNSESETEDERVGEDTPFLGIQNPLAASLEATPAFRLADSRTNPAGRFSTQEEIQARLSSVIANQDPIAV
In assay [7] the test system is Neuregulin-1 EGF-like domain. As to the kind of experiment: small molecules binding NRG1 EGF domain – biochemical, small-molecule microarray, 635 nm fluorescence, primary screen (AID 1081).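 Further: binding of the protein to compounds printed on small-molecule microarray slides.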 Conditions: higher = more signal.
Assay [8] can be described thus: FRG1 expression reporter modulators in myotubes – cell-based, C2C12 myotubes, firefly/Renilla luciferase, luminescence, FRG1 inhibition for FSHD, primary screen (AID 1084). Conditions: FRG1 promoter luciferase, higher = more signal, called active from +8 up or from −8 down.
Assay [9] is described as follows: small molecules captured by biotinylated probe aFST – biochemical, small-molecule microarray, fluorescence 635/667, stem cell growth factor project, primary screen (AID 1086).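 Further: score merges 667 nm fluorescence with signal-to-noise of each printed compound spot.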 To be noted: higher = more signal.
Assay [10] in a line: binders of probe aHhip on microarray, primary screen, stem cell growth factor project, biochemical, small-molecule microarray, fluorescence 635/667 (AID 1087).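 Further: score merges spot fluorescence at 667nm with spot signal to noise ratio.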 Conditions: higher = more signal.
The subject of assay [11] is PRMT1 (protein arginine N-methyltransferase 1). As to the kind of experiment: small molecules binding arginine methyltransferase PRMT1 – biochemical, small-molecule microarray, 635 nm fluorescence, primary screen (AID 1088).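 Further: binding of Prmt1 protein to compounds spotted on small-molecule microarray slides.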 Conditions: higher = more signal.
A short description of assay [12]: growth effects on S. cerevisiae YJM789 – YJM789 clinical isolate, OD600, 24 h, basal, primary screen (AID 1089).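 Further: growth of clinical yeast isolate S. cerevisiae YJM 789 seeded 1000 cells per well; test concentration not given here.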 Conditions: higher = more signal, called active from +8 up or from −8 down.
Assay [13] is described as follows: S. pombe growth modifiers, basal conditions – strain 972, OD600, 24 h, no modulator, primary screen (AID 1090).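 Further: basal condition with compound alone and no growth modifier present; test concentration not given here.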 Conditions: S. pombe 972 growth, higher = more signal, called active from +8 up or from −8 down.
Assay [14] is described as follows: budding yeast growth modifiers under rapamycin – strain BY4716, OD600, 96 h, primary screen (AID 1091). Further: test concentration not given here. Conditions: S. cerevisiae BY4716 + rapamycin, higher = more signal, called active from +8 up or from −8 down.
The target in assay [15] is Torsin-1A-interacting protein 2 (Homo sapiens) (UniProt Q8NFQ8). As to the kind of experiment: small molecules binding lysate-expressed LULL1 – cell lysate, human LULL1 lysate, 635/667 nm fluorescence, primary screen (AID 1092).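 Further: probe is lysate of COS7 cells overexpressing human LULL1; score merges per-feature 667 nm fluorescence with signal-to-noise.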 To be noted: small-molecule microarray, hLULL1 lysate binding, 635 nm fluorescence; higher = more signal.
Torsin-1A-interacting protein 2 (Homo sapiens), sequence (Q8NFQ8 whole entry, looked up): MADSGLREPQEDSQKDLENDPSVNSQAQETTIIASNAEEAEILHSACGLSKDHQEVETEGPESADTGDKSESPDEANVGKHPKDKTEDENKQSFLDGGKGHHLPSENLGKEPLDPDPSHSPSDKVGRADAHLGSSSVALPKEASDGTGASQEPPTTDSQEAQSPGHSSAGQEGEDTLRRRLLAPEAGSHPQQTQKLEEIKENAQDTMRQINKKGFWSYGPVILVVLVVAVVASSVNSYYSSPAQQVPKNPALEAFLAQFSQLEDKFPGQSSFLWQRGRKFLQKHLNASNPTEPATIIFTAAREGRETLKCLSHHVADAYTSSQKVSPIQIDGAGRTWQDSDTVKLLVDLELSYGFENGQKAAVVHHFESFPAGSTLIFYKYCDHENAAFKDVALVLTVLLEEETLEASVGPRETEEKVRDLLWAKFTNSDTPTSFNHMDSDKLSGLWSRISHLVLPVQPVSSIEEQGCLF
Assay [16] in a line: optical density change of DRC41 E. coli – strain DRC41, OD650, 24 h, E. coli filamentation project, primary screen (AID 1093).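 Further: MC1000 strain lacking acrAB efflux and sulA so SOS filamentation is blocked; test concentration not given here.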 Conditions: E. coli DRC41 growth, higher = more signal, called active from +8 up or from −8 down.
A short description of assay [17]: probe aLefty2 binding to arrayed compounds – biochemical, biotinylated probe, 635/667 nm fluorescence, primary screen (AID 1094).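 Further: score merges spot fluorescence near 667 nm with spot signal-to-noise ratio.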 Conditions: small-molecule microarray, higher = more signal.
Assay [18] has as its system Noggin (protein binding on small-molecule microarray). As to the kind of experiment: small molecules binding Noggin protein – biochemical, 635/667 nm fluorescence, primary screen (AID 1095).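 Further: score merges 667 nm feature fluorescence with signal to noise over triplicate slides.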 Conditions: 635 nm fluorescence, higher = more signal.
The target in assay [19] is Neurogenic locus notch homolog protein 3 (Homo sapiens) (UniProt Q9UM47). As to the kind of experiment: small molecules binding NOTCH3 protein – biochemical, 635/667 nm fluorescence, primary screen (AID 1096). To be noted: small-molecule microarray, 635 nm fluorescence, higher = more signal.
Neurogenic locus notch homolog protein 3 (Homo sapiens), sequence (Q9UM47 whole entry, looked up): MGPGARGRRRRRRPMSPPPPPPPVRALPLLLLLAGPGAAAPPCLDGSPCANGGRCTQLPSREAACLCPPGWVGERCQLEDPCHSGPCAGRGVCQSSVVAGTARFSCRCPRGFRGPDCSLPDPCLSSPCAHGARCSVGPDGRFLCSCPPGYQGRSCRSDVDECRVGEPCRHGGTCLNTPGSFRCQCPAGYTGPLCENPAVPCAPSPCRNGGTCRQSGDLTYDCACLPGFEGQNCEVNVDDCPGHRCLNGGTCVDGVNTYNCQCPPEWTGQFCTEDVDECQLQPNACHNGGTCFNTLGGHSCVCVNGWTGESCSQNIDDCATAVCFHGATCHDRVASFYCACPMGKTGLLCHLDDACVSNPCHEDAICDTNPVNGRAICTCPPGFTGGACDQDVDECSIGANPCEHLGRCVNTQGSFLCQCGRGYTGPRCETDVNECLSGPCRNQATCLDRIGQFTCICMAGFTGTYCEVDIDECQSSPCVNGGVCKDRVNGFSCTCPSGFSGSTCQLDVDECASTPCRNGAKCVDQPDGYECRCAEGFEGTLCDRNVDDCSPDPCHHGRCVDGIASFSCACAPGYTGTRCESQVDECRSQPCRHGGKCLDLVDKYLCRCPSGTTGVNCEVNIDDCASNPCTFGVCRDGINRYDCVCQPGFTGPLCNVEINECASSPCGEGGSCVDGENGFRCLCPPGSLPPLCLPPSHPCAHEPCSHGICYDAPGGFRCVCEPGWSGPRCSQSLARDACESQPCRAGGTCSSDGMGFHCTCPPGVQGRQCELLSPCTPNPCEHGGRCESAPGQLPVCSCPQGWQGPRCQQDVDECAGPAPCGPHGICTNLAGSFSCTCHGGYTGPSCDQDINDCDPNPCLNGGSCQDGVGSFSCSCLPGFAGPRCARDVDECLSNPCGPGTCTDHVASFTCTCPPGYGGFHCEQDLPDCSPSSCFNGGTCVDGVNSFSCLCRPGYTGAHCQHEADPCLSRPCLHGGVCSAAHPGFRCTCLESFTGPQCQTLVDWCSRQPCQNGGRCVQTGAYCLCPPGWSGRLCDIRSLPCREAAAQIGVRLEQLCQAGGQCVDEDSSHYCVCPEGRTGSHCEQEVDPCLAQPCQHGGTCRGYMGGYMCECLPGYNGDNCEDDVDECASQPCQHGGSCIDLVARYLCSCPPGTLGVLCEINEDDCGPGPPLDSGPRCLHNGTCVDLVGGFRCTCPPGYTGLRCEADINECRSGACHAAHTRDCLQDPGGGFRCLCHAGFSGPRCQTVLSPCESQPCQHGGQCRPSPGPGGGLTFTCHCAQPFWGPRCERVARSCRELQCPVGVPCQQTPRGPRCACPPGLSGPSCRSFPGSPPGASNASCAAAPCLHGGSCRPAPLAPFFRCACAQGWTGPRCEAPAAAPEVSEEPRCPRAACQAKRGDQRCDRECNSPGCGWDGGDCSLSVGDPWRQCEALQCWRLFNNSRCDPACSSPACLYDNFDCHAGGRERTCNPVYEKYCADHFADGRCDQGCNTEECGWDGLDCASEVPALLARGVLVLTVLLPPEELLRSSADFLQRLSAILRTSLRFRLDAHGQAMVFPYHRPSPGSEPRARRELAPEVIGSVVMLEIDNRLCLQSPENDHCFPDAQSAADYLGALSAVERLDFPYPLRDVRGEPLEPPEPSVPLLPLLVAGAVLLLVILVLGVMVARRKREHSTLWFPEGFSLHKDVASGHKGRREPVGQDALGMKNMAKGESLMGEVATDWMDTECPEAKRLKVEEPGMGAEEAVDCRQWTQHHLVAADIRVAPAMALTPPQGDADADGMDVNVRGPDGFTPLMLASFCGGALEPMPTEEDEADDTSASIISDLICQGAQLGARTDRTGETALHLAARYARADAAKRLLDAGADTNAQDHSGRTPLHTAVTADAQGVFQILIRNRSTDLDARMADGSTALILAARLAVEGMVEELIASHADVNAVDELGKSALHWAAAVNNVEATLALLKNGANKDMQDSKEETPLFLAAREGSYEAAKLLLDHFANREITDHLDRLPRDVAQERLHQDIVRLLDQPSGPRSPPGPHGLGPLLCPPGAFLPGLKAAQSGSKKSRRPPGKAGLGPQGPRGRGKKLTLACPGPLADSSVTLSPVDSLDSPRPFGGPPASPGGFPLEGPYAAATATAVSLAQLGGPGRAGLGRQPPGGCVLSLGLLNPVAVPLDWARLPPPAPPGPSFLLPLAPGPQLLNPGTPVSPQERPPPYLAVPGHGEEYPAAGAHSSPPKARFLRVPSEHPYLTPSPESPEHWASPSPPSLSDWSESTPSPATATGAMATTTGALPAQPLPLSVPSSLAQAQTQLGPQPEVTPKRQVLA
A short description of assay [20]: probe aEGFR binding to arrayed compounds – biochemical, biotinylated probe, 635/667 nm fluorescence, primary screen (AID 1097).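 Further: probe is a biotinylated anti-EGFR antibody binding compounds printed on slides; score combines fluorescence near 667 nm and signal to noise of each spot.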 Conditions: small-molecule microarray, higher = more signal.

As for `C=CCOC(=O)[C@H]1[C@@H]2C(=O)O[C@@H](c3ccccc3)[C@@H](c3ccccc3)N2[C@@H](c2ccc(OCCOC(=O)[C@H]3C[C@H]4C(=O)N[C@@H](CCCCNC(C)=O)C(=O)N4[C@H]3c3cccc(OCCO)c3)cc2)[C@]12C(=O)Nc1ccc(I)cc12`, the composite z-score in assay [1] was 0.276; in [2], 1.01; in assay [3], -0.144; in assay [4], 0.818; in [5] it was 0.656; in assay [6], 1.29. Moreover, the composite z-score was 1.26 in assay [7]; 2.65 in assay [9]; 0.215 in assay [10]; 1.55 in [11]; 2.18 in [15]; -0.431 in assay [17]. Moreover, the composite z-score in assay [18] is 1.87; in [19] it was 1.1; in assay [20], -0.336. In addition, the z-score in assay [8] was 0.29 (inactive); in [12], 1.15 (inactive); in assay [13], 1.14 (inactive); in assay [14], 4.54 (inactive); in assay [16] it was 1.44 (inactive).
On to `C=C(C(=O)CC[C@H](OC(=O)c1ccccc1-c1ccccc1C(=O)O)c1ccccc1OCCO)C(C)C`, for which the composite z-score in assay [1] was -0.148; in [2], 0.724; in assay [3], -0.163; in [4], 0.782; in assay [5], 0.393; in [6], 0.61. For the same molecule, the composite z-score in assay [7] was 1.18; in [9] it was 0.117; in assay [10], -0.0994; in assay [11] it was 1.41; in assay [15], 1.46; in assay [17], -0.199. In addition, the composite z-score in [18] was 0.695; in [19] it was 0.257; in [20], -0.194. Also, the z-score in assay [8] was -1.38 (inactive); in assay [12] it was 0.574 (inactive); in assay [13] it was -0.788 (inactive); in assay [14], -0.927 (inactive); in assay [16] it was 0.968 (inactive).
`CCCCCN1CC=CC23O[C@@H]4C=CCOC(=O)[C@@H]4[C@H]2C(=O)N(CCO)[C@@H]3C1=O` (stereo not given in full): the composite z-score in assay [1] is 0.388; in assay [2] it was 0.483; in assay [3], -0.177; in assay [4], 0.162; in assay [5], -1.27; in assay [6] it was 1.6. Further, the composite z-score was 1.48 in [7]; -0.455 in assay [9]; -0.199 in assay [10]; 0.487 in assay [11]; 2.35 in assay [15]; -0.244 in [17]. Also, the composite z-score in assay [18] is -1.25; in [19] it was -0.195; in assay [20] it was -0.235. Moreover, the z-score in assay [8] was -0.0097 (inactive); in [12], 0.15 (inactive); in [13] it was -0.178 (inactive); in assay [14], -0.175 (inactive); in assay [16], -0.229 (inactive).
Take `CCCCCCCCCCC(O)C1C=CC2C(=O)N(C)C(=O)C2N1Nc1cc(OC)c(OC)c(OC)c1` (stereo not given): the composite z-score in [1] is 0.736; in [2], -0.157; in [3] it was -0.194; in [4], -0.873; in [5] it was -0.717; in assay [6], 0.55. For the same molecule, the composite z-score is -0.199 in assay [7]; 0.0296 in assay [9]; -0.21 in [10]; -0.415 in assay [11]; 1.54 in assay [15]; -0.161 in assay [17]. Further, the composite z-score is -1.3 in assay [18], -0.713 in assay [19] and -0.189 in assay [20]. In addition, the z-score in assay [8] is 0.507 (inactive); in assay [12], 0.692 (inactive); in [13] it was 0.134 (inactive); in assay [14] it was -1.17 (inactive); in assay [16], -1.74 (inactive).
Regarding `CC1(C)C(=O)C(c2ccccc2)=C2CN3C(=O)N(CCc4ccccc4)C(=O)C3(Cc3ccc(C(F)(F)F)cc3)C=C21` (stereo not given), the composite z-score is 0.138 in assay [1]; -0.2 in assay [2]; 0.0814 in assay [3]; 0.432 in assay [4]; 1.66 in assay [5]; 0.613 in [6]. Further, the composite z-score in assay [7] was 0.831; in [9], 1.67; in assay [10], -0.0024; in [11] it was -0.362; in assay [15], 2.65; in assay [17], 0.208. Also, the composite z-score in assay [18] was -0.0717; in assay [19], 1.13; in assay [20] it was 0.284. Further, the z-score in assay [8] is -0.495 (inactive); in assay [12] it was 1.32 (inactive); in assay [13], 2.01 (inactive); in assay [14] it was 3.28 (inactive); in assay [16] it was -1.21 (inactive).
